The record followed here is PubChem BioAssay (NCATS).

For assay [1], the target named is Glutathione peroxidase 1 (Homo sapiens) (UniProt P07203). Briefly: Primary qHTS Assay for Inhibitors of Recombinant Selenoprotein Glutathione Peroxidase 1 (GPX1) (AID 1845191). Further: nearly all actives have a fitted effect of over 65% in size. On activity, negative = inhibition: on the % scale 0 is the no-effect control and ±100 the full control effect. The method in brief:
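GR-coupled readout: NADPH consumption tracked by fluorescence, ex 340/em 450 nm, at t=0 and after 15 min at RT. Final mix 10 nM GPX1, 1 mM GSH, 0.5 mM CHP, 0.5 mM NADPH, 100 nM GR, 0.01% BSA, following 30 min enzyme–compound preincubation.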
A general note: Quantitative high-throughput screening tests each substance at several concentrations.

Assay [2] deals with Phospholipid hydroperoxide glutathione peroxidase GPX4 (Homo sapiens) (UniProt P36969). Briefly: Primary qHTS Assay for Inhibitors of Recombinant Selenoprotein Glutathione Peroxidase 4 (GPX4) (AID 1845192). Further: nearly all actives have a fitted effect of over 65% in size. On activity change, negative = inhibition: series mostly up to about 50 µM; on the % scale 0 is the no-effect control and ±100 the full control effect. In short, it runs like this: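 Steps: GPX4 plus compound, 30 min RT; add GR/GSH/NADPH master mix; start with cumene hydroperoxide; read 340/450 nm fluorescence at 0 and 15 min. Finals were 200 nM GPX4, 1 mM GSH, 0.5 mM CHP, 0.5 mM NADPH, 100 nM GR.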
Chain of Phospholipid hydroperoxide glutathione peroxidase GPX4 (Homo sapiens) (P36969 whole entry, looked up): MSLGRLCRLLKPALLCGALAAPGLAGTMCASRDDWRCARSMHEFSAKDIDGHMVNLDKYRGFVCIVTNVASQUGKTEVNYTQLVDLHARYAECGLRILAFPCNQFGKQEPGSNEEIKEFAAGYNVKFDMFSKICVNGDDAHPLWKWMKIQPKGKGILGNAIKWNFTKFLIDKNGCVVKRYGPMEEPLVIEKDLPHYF

In assay [3] the target is Luciferin 4-monooxygenase (Photinus pyralis) (UniProt P08659). The experiment in a line: Primary firefly luciferase (FLuc) qHTS assay for identification of artifact compounds. (AID 1845220). Further: nearly all actives have a fitted effect of over 60% in size.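 On activity change, negative = inhibition: series mostly up to about 54 µM; plate controls were DMSO vehicle for no effect and no enzyme for full effect.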 The method in brief:
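Titrated compounds were incubated 15 min at RT, protected from light, with luciferin and ATP at 10 uM; reaction started with 10 nM FLuc, luminescence imaged at 5 min, and concentration-response fitted by Hill equation.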

A short description of assay [4]: Primary fluorescence-based thiol-reactive (MSTI) qHTS assay for identification of artifact compounds. (AID 1845221). Further: nearly all actives have a fitted effect of over 65% in size. Further: potency means the concentration at half of the fitted maximal effect.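 On activity change, negative = thiol reactive: series mostly up to about 54 µM; thiol-reactive compounds lower the probe fluorescence signal.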 In short, it runs like this: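 First, 4 uM MSTI in 2% DMSO/PBS pH 7.4 was dispensed; next, compounds were added; then plates sat 1 h at room temperature without light. Finally, emission at 598 nm was recorded.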
The subject of assay [5] is Nanoluciferase (engineered Oplophorus gracilirostris luciferase). Briefly: Primary Nanoluciferase (NLuc) qHTS assay for identification of artifact compounds. (AID 1845222). Further: potency means the concentration at half of the fitted maximal effect.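 On activity, negative = inhibition: NLuc secreted into diluted conditioned medium of S16 cells; series mostly up to about 54 µM; 0% = DMSO and -100% = no enzyme.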 In short, it runs like this: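 qHTS format, against NLuc in S16 cell-conditioned medium. Nano-Glo substrate 1:100 was added after 15 min at room temperature. Luminescence was taken after a further 5 min.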

Assay [6] in a line: Primary redox qHTS assay for identification of artifact compounds. (AID 1845223).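 Further: 0% = DMSO and 100% = reference compound.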 In short, it runs like this: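 Redox-cycling detection via DTT (250 uM final) oxidation coupled to Amplex Red (25 uM)/HRP (250 mU/mL) in HBSS. 15 min preincubation plus 30 min after DTT, room temperature. Ex/Em 525/598 nm; 4-parameter Hill fit against DMSO and 10 uM DA3003.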

Unmarked numbers belong to inactive results. Results filed as inconclusive are left out. Activity calls are given as the source filed them. The call rests on the fitted dose curve; in most records, active means well fitted curve in the direction sought with a large enough effect; inconclusive means small, poorly fitted or top-dose-only effect, or another doubt; inactive means no such curve, though single readings can be large; an effect the other way counts as inactive or inconclusive.

Chain of Glutathione peroxidase 1 (Homo sapiens) (P07203 whole entry, looked up): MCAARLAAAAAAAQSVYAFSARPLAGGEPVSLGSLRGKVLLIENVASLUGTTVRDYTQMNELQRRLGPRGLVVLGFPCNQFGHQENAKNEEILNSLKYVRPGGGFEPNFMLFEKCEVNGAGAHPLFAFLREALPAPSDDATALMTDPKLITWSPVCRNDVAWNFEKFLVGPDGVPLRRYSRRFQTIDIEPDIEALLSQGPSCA

For the compound `CC(C)(C)C1CCN(C(=O)n2ncc(C(O)(c3ccccc3)c3ccccc3)n2)CC1`, the Potency result in assay [1], in assay [2], in assay [3], in assay [4], in assay [5] and in assay [6] was “inactive” throughout.

As for `CC(=O)OC(C)(C)/C=C/C(=O)[C@](C)(O)[C@H]1C(O)C[C@@]2(C)[C@@H]3CC=C4[C@@H](C=C(O[C@@H]5O[C@H](CO)[C@@H](O)[C@H](O)[C@H]5O)C(=O)C4(C)C)[C@]3(C)C(=O)C[C@]12C` (stereo not given in full), the Potency entry in assay [1], in assay [2], in assay [3], in assay [4], in assay [5] and in assay [6] was “inactive” in each case.

Turning to `C1=C/COCc2cc(ccc2OCCN2CCCC2)Nc2nccc(n2)-c2cccc(c2)COC/1`, the Potency entry in assay [1], in assay [2], in assay [3], in assay [4], in assay [5] and in assay [6] was “inactive” throughout.

`C=C1C(=O)OC2C(OC(=O)C=C(C)C)C(C)=C3C(=O)C=C(C)C3C(O)C12` (stereo not given): the Potency entry in assay [1], in assay [2], in assay [3], in assay [4] and in assay [6] was “inactive” each time. The Potency in assay [5] is 7.4 µM (active).

Turning to `O=C(NC[C@H]1CN(c2ccc(N3CCOCC3=O)cc2)C(=O)O1)c1ccc(Cl)s1`, the Potency entry in assay [1], in assay [2], in assay [3], in assay [4], in assay [5] and in assay [6] was “inactive” each time.

As for `NC(=O)CCCSc1nc(N)nc(-c2c(Cl)cc3c4c(cccc24)COC3)n1`, the Potency entry in assay [1], in assay [2], in assay [3], in assay [4], in assay [5] and in assay [6] was “inactive” throughout.

With `CCCc1cc(C)n(C)c(=O)c1CN(C)C(=O)c1cc(-c2ccc(N3CCN(C(C)C)CC3)nc2)cc2c1cnn2C(C)C`, the Potency entry in assay [1], in assay [2], in assay [3], in assay [4], in assay [5] and in assay [6] was “inactive” throughout.

For `C=C1C(=O)OC2C3=C(C)C(=O)CC3C(C)CC(O)C12` (stereo not given), the Potency result in assay [1], in assay [2], in assay [3], in assay [5] and in assay [6] was “inactive” in each case. Also, in assay [4], the Potency was 11.9 µM (active).

Turning to `C=C1C(=O)OC2CC(C)C(CCC(C)=O)=CCC12` (stereo not given), the Potency result in assay [1], in assay [2], in assay [3], in assay [4], in assay [5] and in assay [6] was “inactive” each time.

For the compound `CCN1CCN(Cc2ccc(NC(=O)c3ccc(C)c(Oc4ccnc5[nH]ccc45)c3)cc2C(F)(F)F)CC1`, the Potency entry in assay [1], in assay [2], in assay [3], in assay [4], in assay [5] and in assay [6] was “inactive” each time.

Turning to `CO[C@H]1[C@@H](O)[C@H](O[C@H]2CC[C@@]3(C)C(CCC4C3CC[C@]35COC6(COC(=O)C6)C3CCC45O)C2)O[C@@H](C)[C@@H]1OC1OC(CO)C(OC2OC(CO)C(O)C(O)C2O)C(O)C1O` (stereo not given in full), the Potency result in assay [1] and in assay [2] was “inactive” in each case. In assay [3], the activity change, negative = inhibition was -4.26% [at 11.6 µM]. In assay [4], the activity change, negative = thiol reactive was 77.5% [at 11.5 µM]. Besides, the activity, negative = inhibition in assay [5] was -0.128% [at 11.6 µM]. Moreover, in assay [6], the redox activity (% of DA3003) is -0.0298% [at 11.5 µM].

`CNS(=O)(=O)c1ccccc1Nc1nc(Nc2ccc(N3CCN(C)CC3)cc2OC)ncc1Br`: the Potency entry in assay [1], in assay [2], in assay [3], in assay [5] and in assay [6] was “inactive” in each case. In addition, the Potency in assay [4] was 2.67 µM (active).

Turning to `C=C1CCCC2(C)CCC(C(C)(C)OC3OC(C)C(O)C(O)C3OC(=O)/C(C)=C\C)CC12` (stereo not given), the Potency result in assay [1], in assay [2], in assay [3], in assay [4], in assay [5] and in assay [6] was “inactive” in each case.

As to `CC(=O)Nc1cccc(Nc2ncnc(N3CCC(OCc4ccc(OC(F)(F)F)cc4)CC3)n2)c1C`, the Potency entry in assay [1], in assay [2], in assay [3], in assay [4], in assay [5] and in assay [6] was “inactive” each time.

For `C[C@@H]1CC[C@]2(C(=O)O)CC[C@]3(C)C(=CCC4[C@@]5(C)CC[C@H](O)[C@](C)(C(=O)O)C5CC[C@]43C)C2[C@]1(C)O` (stereo not given in full), the Potency entry in assay [1], in assay [2], in assay [3], in assay [4], in assay [5] and in assay [6] was “inactive” in each case.

With `N#Cc1ccc(COc2ccc(-c3cccc4nc(NC(=O)C5CC5)nn34)cc2)cn1`, the Potency result in assay [1], in assay [2], in assay [3], in assay [4], in assay [5] and in assay [6] was “inactive” each time.

In the case of `O=C(Nc1ccc(Cl)cc1)c1ccccc1NCc1ccncc1`, the Potency entry in assay [1], in assay [2], in assay [3], in assay [4], in assay [5] and in assay [6] was “inactive” throughout.

Consider `CC(C)=C1C[C@@]2(C)C(=CC1=O)CC[C@@H](OC(=O)/C(C)=C/CO)[C@@H]2C`, for which the Potency entry in assay [1], in assay [2], in assay [3], in assay [4], in assay [5] and in assay [6] was “inactive” throughout.

Consider `CCN1C(C)(C)CC(Oc2ccc(C(=O)Nc3ccc(NC(=O)Nc4cc(C(C)(C)C)on4)cc3)nc2)CC1(C)C`, for which the Potency result in assay [1], in assay [2], in assay [3], in assay [4], in assay [5] and in assay [6] was “inactive” in each case.

As for `C[C@@H](Nc1ncnc2[nH]c(-c3ccc(O)cc3)cc12)c1ccccc1`, the Potency result in assay [1], in assay [2], in assay [3], in assay [5] and in assay [6] was “inactive” each time. In assay [4], the Potency is 1.34 µM (active).

As for `CCc1ccccc1OC[C@@H](O)CN[C@H]1CCCc2ccccc21`, the Potency entry in assay [1], in assay [2], in assay [3], in assay [4], in assay [5] and in assay [6] was “inactive” throughout.

With `COC(=O)N1CCC(n2ncc3c(N4CCOCC4)nc(-c4ccc(NC(=O)NC5CC5)cc4)nc32)CC1`, the Potency result in assay [1], in assay [2], in assay [3], in assay [4], in assay [5] and in assay [6] was “inactive” throughout.

On to `CC(=O)OC1C(OC(=O)c2ccccc2)C2C(C)(C)CCC(OC(C)=O)C2(C)C23CCC(C)(C2)C(=O)CC13` (stereo not given), for which the Potency entry in assay [1], in assay [2], in assay [3], in assay [4], in assay [5] and in assay [6] was “inactive” throughout.

Regarding `CC#CC(=O)Nc1ccc2ncnc(Nc3cccc(Br)c3)c2c1`, the Potency entry in assay [1], in assay [2], in assay [3], in assay [4], in assay [5] and in assay [6] was “inactive” each time.

For the compound `C=C1C(=O)OC2/C=C(\CO)CC/C=C(\C=O)C(O)C(OC(=O)C(C)CC)C12` (stereo not given), the Potency entry in assay [1], in assay [2], in assay [3], in assay [5] and in assay [6] was “inactive” each time. The Potency in assay [4] was 14.7 µM (active).
